Source: PubChem BioAssay (NCI)
The panel holds about 83,000 compounds, 20% with a hit somewhere; the sample as a whole holds those more often.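 Treatment: one concentration, 48 hours, 96-well format. Scoring: percent growth, with anything below 10 considered active.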 Values without a mark were called inactive. The source made the active and inactive calls.

What was measured:
Test in all cases: NCI-60 one-dose screen, 48 h (100 = growth as untreated, 0 = no growth, -100 = all killed)
Conditions in all cases: 10 µM unless noted
SR leukemia = tested on: SR leukemia
RPMI-8226 leukemia = tested on: RPMI-8226 leukemia
OVCAR-8 ovarian = tested on: OVCAR-8 ovarian
OVCAR-5 ovarian = tested on: OVCAR-5 ovarian
OVCAR-4 ovarian = tested on: OVCAR-4 ovarian
SK-OV-3 ovarian = tested on: SK-OV-3 ovarian
IGROV1 ovarian = tested on: IGROV1 ovarian
OVCAR-3 ovarian = tested on: OVCAR-3 ovarian
HS 578T breast = tested on: HS 578T breast
NCI/ADR-RES ovarian = tested on: NCI/ADR-RES ovarian
T-47D breast = tested on: T-47D breast
BT-549 breast = tested on: BT-549 breast
MDA-MB-435 melanoma = tested on: MDA-MB-435 melanoma
SW-620 colon = tested on: SW-620 colon
MCF7 breast = tested on: MCF7 breast
HCC-2998 colon = tested on: HCC-2998 colon
HCT-116 colon = tested on: HCT-116 colon
KM12 colon = tested on: KM12 colon

| SMILES | growth (SR leukemia) | growth (RPMI-8226 leukemia) | growth (OVCAR-8 ovarian) | growth (OVCAR-5 ovarian) | growth (OVCAR-4 ovarian) | growth (SK-OV-3 ovarian) | growth (IGROV1 ovarian) | growth (OVCAR-3 ovarian) | growth (HS 578T breast) | growth (NCI/ADR-RES ovarian) | growth (T-47D breast) | growth (BT-549 breast) | growth (MDA-MB-435 melanoma) | growth (SW-620 colon) | growth (MCF7 breast) | growth (HCC-2998 colon) | growth (HCT-116 colon) | growth (KM12 colon) |
| --- | --- | --- | --- | --- | --- | --- | --- | --- | --- | --- | --- | --- | --- | --- | --- | --- | --- | --- |
| COc1ccc(-c2nc3c(c(-c4ccc(Cl)cc4)nn3-c3ccccc3)c(-c3ccc(O)cc3)c2C#N)cc1 | -29.9% (active) | -33% (active) | 61.3% | 78.9% | 47.5% | 84.5% | 72.4% | 34.1% | 24.6% | 54.6% | 24.6% | 54.4% | 44.3% | 48.5% | 13.6% | 70.3% |  |  |
| CCOCCNc1ccc(S(=O)(=O)c2ccc(N)cc2)cc1N | 115% | 92.9% | 98.7% | 103% | 100% | 105% | 114% | 100% | 99% | 100% | 99.8% | 107% | 105% | 102% |  | 101% | 102% | 99.3% |
| CC(C)(C)c1ccc(OC(=O)Nc2ccccc2)cc1 | 76.3% | 105% | 105% | 106% | 113% | 110% | 107% | 105% | 103% | 106% | 99.7% | 87.5% | 107% | 106% |  | 107% | 97.4% | 104% |
| CC(C)CCSc1nc(-c2ccc(F)cc2)c(C#N)c(N2CCCCC2)n1 | 87.6% | 91.2% | 89.3% | 102% | 93.6% | 105% | 106% | 105% | 99.1% | 99.2% | 79% | 91.4% | 100% | 95.6% |  | 102% | 88% | 94.5% |
| CC(C)CCC(=O)[C@@H](C)[C@H]1[C@@H](OC2OCC(O)C(O)C2NS(C)(=O)=O)C[C@H]2[C@@H]3CC=C4C[C@@H](O)CC[C@]4(C)[C@H]3CC[C@]12C (some centres not stated) | 17% | -26.1% (active) | 35.4% | 64.5% | 75.5% | 0.627% (active) | 61.2% | 68.8% | -4.14% (active) | 82.7% | 43.6% | 22% | 1.92% (active) | 11.9% |  | 67.2% | 24.9% | 47% |
| O=C(CCl)N1c2ccccc2Oc2ccc3ccccc3c21 | 9.32% (active) | -24.7% (active) | -35.5% (active) | 22.4% | 20.7% | 30.7% | -70.2% (active) | -95.1% (active) | -12.6% (active) | -11.9% (active) | -62.5% (active) | -67.3% (active) | -22.4% (active) | -81.2% (active) | 10.4% | 103% | -98.8% (active) | 17.3% |
| CC(C)[C@@]12C[C@@H](OC(=O)C3CO3)[C@@](C)(O1)[C@@H]1CC[C@@H](C)[C@H]1[C@@H]2OC(=O)/C=C/c1ccccc1 (some centres not stated) | 74.6% | 89.1% | 22.4% | 100% | 111% | 76.9% | 74.6% | 90.4% | -21.2% (active) | 59.4% | 58.8% | 77.1% | 109% | 98.3% |  | 95% | 85.9% | 99.7% |
| CN1C2CCC1/C(=C\c1ccc(F)cc1)C(=O)/C2=C/c1ccc(F)cc1 | 21.6% | 11% | -19.8% (active) | 72.3% | 39.1% | 79.8% | 61.9% | 21% | 75% | 20.2% | 41.2% | 39.6% | 31.3% | 38.2% |  | 82.6% | 9.46% (active) | 31.3% |
| CCOC(=O)C(Cc1ccccc1)n1c(O)c(/C=N/c2ncc(Cc3ccc(Cl)cc3Cl)s2)sc1=S (configuration not stated) | 27.8% | -7.55% (active) | 2.66% (active) | 38.9% | 25.6% | 0.0373% (active) | 37.6% | 17.9% | -3.53% (active) | 5.71% (active) | -3.64% (active) | -1.04% (active) | 17.2% | 12% | 3.1% (active) | 16.5% |  | 10.8% |
| CC[C@H](C)[C@H](N)C(=O)O | 90.7% | 104% | 107% | 97.7% | 109% | 107% | 106% | 111% | 91.7% | 104% | 104% | 108% | 98.8% | 103% | 103% | 106% |  | 99.5% |
| O=C(/C=C/c1ccc(F)cc1)N1CCN(C(=O)/C=C/c2ccc(C(F)(F)F)cc2)CC1 | 114% | 124% | 105% | 109% | 116% | 118% | 122% | 113% | 123% | 113% | 113% | 115% | 104% | 106% | 98.2% | 102% |  | 108% |
| CC1(C)CN(CCNc2nccc(-c3c(-c4cccc(O)c4)nc4sccn34)n2)S(=O)(=O)N1 | 17.5% | 96.1% | 103% | 94.1% | 70.9% | 44.7% | 38.5% | 77.5% | 71.6% | 111% | 75.6% | 80.9% | 19.9% | 87.6% | 70% | 93.4% |  | 76.4% |
| ClC1=NC(Cl)C(Cl)=N/C1=N\c1ncn[nH]1 (configuration not stated) | -60.4% (active) | -8.16% (active) | -1.21% (active) | 85% | -70.3% (active) | 66.3% | -50.2% (active) | -82.2% (active) | 123% | 91.9% | -38.3% (active) | 91.4% | 13.8% | -78.7% (active) | 5.67% (active) | 53.6% | -70.2% (active) | 26.4% |
| CCCCCCCCCCCCC1CCC(=O)O1 (configuration not stated) | 93.6% | 97.4% | 108% | 85.4% | 94.1% | 102% | 86.7% | 105% | 108% | 100% | 74.1% | 96.5% | 98.8% | 90.3% | 93.4% | 104% |  | 100% |
| CCN(CC)CC(=O)Nc1c(C)cc(C(=O)NN)cc1C | 88.7% | 120% | 107% | 103% | 99.4% | 98.7% | 88.9% | 100% | 91.1% | 98.5% | 90.8% | 117% | 101% | 101% | 98.3% | 107% |  | 98.9% |
| COc1ccc(C(=O)O)cc1.[Ag] | 60.1% | 103% | 105% | 104% | 117% | 114% | 110% | 99.7% | 96.1% | 99.5% | 92.6% |  | 95.3% | -61.9% (active) | 100% | 104% | 94.5% | 87% |
| COc1cc(C2C(C#N)=C(N)Oc3cc4c(cc32)OCO4)cc2c1OCO2 (configuration not stated) | 15.3% | 31.4% | 35.1% | 41.3% | 42.3% | -5.36% (active) | 33.3% | -39.7% (active) | 23% | 11.2% | 53.7% | 34.8% | -50.6% (active) | 29% |  | 14.7% | 11% | 10.9% |
| COc1ccc(-c2nc(SCCC(C)C)nc(Nc3ccc(C(=O)O)cc3)c2C#N)cc1 | 77.3% | 62.9% | 93.9% | 105% | 89.2% | 109% | 110% | 97.5% | 94.2% | 102% | 71.7% | 82.6% | 99.3% | 101% |  | 104% | 84.4% | 86.3% |
